The results in this text go back to PubChem BioAssay (EPA / NIEHS).

Where “and” joins values, the source holds several entries; their conditions need not be identical. Identical values can stand only once. Records with an inconclusive call do not appear. Calls of active or inactive are those of the source. How the source made its calls, unless noted: active means hit-call score of the fitted dose curve at least 0.9, where 1 is the maximum; inactive means score below 0.9.

The target in assay [1] is human Peroxisome Proliferator-activated Receptor alpha (PPARa), PPARA (gene 5465) (UniProt Q07869). The experiment in a line: ATG_PPARa_TRANS: Attagene TRANS-FACTORIAL HepG2 Assay for human Peroxisome Proliferator-activated Receptor alpha (PPARa) (AID 2283001; active means hit-call score of the fitted dose curve at least 0.9, where 1 is the maximum;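 on AC50: potency for gain of reporter signal over DMSO so agonist or activator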). The method in brief:
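Cells (HepG2) are transfected with multiple reporter transcription units, exposed to chemical for 24 h, then total RNA is reverse-transcribed and amplified. Labelled products are quantified by capillary electrophoresis; induction is referenced to DMSO.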

The target of assay [2] is human Peroxisome Proliferator-activated Receptor delta (PPARd), PPARD (gene 5467) (UniProt Q03181). The experiment in a line: ATG_PPARd_TRANS: Attagene TRANS-FACTORIAL HepG2 Assay for human Peroxisome Proliferator-activated Receptor delta (PPARd) (AID 2283002; active means hit-call score of the fitted dose curve at least 0.9, where 1 is the maximum). In short, it runs like this:
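Measured quantity: GAL4-UAS reporter transcript induction in HepG2 after 24 h chemical dosing, with NR-Gal4 chimeras supplied by transient transfection. Detection by RT-PCR and capillary electrophoresis; upward fit against DMSO.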

Read-out in assay [3]: Intercellular Adhesion Molecule 1 (ICAM1), ICAM1 (gene 3383)
The experiment in a line: BSK_3C_ICAM1: BioMAP Diversity Plus: 3C Assay for Intercellular Adhesion Molecule 1 (ICAM1) Biomarker Activity (AID 2283003). Particulars: primary human endothelial cells (HUVEC); actives raise or lower the signal. The method in brief:
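ELISA readout of ICAM1 in human umbilical vein endothelial cells in the 3C system, taken 24 h post-dose. Gain or loss of signal versus DMSO was fitted in both directions, with SRB total-protein staining run in parallel.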

In assay [4] the target is human Retinoic Acid Receptor beta (RARb), RARB (gene 5915) (UniProt P10826). The experiment in a line: ATG_RARb_TRANS: Attagene TRANS-FACTORIAL HepG2 Assay for human Retinoic Acid Receptor beta (AID 2283004; active means hit-call score of the fitted dose curve at least 0.9, where 1 is the maximum). In short, it runs like this:
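HepG2 cells were transiently transfected with GAL4-UAS reporter units that report activity of exogenous chimeric NR-Gal4 proteins, then exposed to compound for 24 h. Reporter mRNA was quantified by RT-PCR with capillary electrophoresis fluorescence, as gain of signal over DMSO.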

Assay [5] in a line: BSK_3C_Proliferation: Cell Proliferation Assessment in the BioMAP Diversity Plus: 3C Assay (AID 2283006).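 On AC50: potency may reflect either rise or fall in cell number versus DMSO.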 Particulars: primary human endothelial cells (HUVEC). The method in brief:
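Proliferation as total protein: sulforhodamine B (0.1%) stain of TCA-fixed subconfluent human umbilical vein endothelial cells, absorbance 560 nm, 48 h after dosing. Activity fitted in both directions against DMSO baseline.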

The target in assay [6] is Peroxisome proliferator-activated receptor gamma (Homo sapiens) (UniProt P37231). The assay can be described thus: ATG_PPARg_TRANS: Attagene TRANS-FACTORIAL HepG2 Assay for human Peroxisome Proliferator-activated Receptor-gamma (PPARg) (AID 2283007; active means hit-call score of the fitted dose curve at least 0.9, where 1 is the maximum). In short, it runs like this: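 After 24 h of chemical exposure, transfected HepG2 cells carrying PPARγ-Gal4 chimera reporter constructs are lysed for RNA. Reporter transcripts are measured by RT-PCR and capillary electrophoresis with fluorescent labelling, and gain of signal is fitted versus DMSO.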
Sequence of Peroxisome proliferator-activated receptor gamma (Homo sapiens) (P37231 whole entry, looked up, the tested form may be a part): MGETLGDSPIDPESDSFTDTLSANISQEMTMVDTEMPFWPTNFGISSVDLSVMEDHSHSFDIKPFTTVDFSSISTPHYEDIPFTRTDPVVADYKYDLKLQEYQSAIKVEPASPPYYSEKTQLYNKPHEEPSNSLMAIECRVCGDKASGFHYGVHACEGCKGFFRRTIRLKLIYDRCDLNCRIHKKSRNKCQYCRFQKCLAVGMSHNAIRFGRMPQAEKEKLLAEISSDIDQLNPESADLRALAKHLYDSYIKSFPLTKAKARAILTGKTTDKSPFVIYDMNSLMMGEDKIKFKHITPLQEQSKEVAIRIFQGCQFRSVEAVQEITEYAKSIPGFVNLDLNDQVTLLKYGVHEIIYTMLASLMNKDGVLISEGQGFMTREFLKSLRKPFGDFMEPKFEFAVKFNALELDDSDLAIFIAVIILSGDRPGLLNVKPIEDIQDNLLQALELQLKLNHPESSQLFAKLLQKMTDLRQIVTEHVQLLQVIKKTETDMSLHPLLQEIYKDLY

Assay [7] has as its target Nuclear receptor subfamily 1 group I member 2 (Homo sapiens) (UniProt O75469). The experiment in a line: ATG_PXR_TRANS: Attagene TRANS-FACTORIAL HepG2 Assay for human Pregnane X Receptor (PXR) (AID 2283008; active means hit-call score of the fitted dose curve at least 0.9, where 1 is the maximum). In short, it runs like this: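 HepG2 transfected (FuGene 6) with GAL4-UAS reporter units + PXR-Gal4 chimera; dosed 24 h. Total RNA → oligo(dT) RT → PCR → 6-FAM primer extension → HpaI cut → CE. Gain-of-signal vs DMSO.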

Assay [8] has as its target Retinoic acid receptor RXR-alpha (Homo sapiens) (UniProt P19793). The experiment in a line: ATG_RXRa_TRANS: Attagene TRANS-FACTORIAL HepG2 Assay for human Retinoid X Receptor alpha (RXRa) (AID 2283012; active means hit-call score of the fitted dose curve at least 0.9, where 1 is the maximum). In short, it runs like this:
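TRANS format reporting activity of exogenous RXRa-Gal4 chimera in transiently transfected HepG2, 24 h exposure. Reporter transcripts quantified by RT-PCR with capillary electrophoresis, with gain of signal scored relative to DMSO.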

Assay [9] deals with human Retinoid X Receptor beta (RXRb), RXRB (gene 6257) (UniProt P28702). The experiment in a line: ATG_RXRb_TRANS: Attagene TRANS-FACTORIAL HepG2 Assay for human Retinoid X Receptor beta (RXRb) (AID 2283013; active means hit-call score of the fitted dose curve at least 0.9, where 1 is the maximum). In short, it runs like this:
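Readout is reporter transcript induction after 24 h dosing. It is measured by RT-PCR of total RNA followed by fluorescent capillary electrophoresis. HepG2 liver cells carry transfected multiple reporter units driven by an exogenous RXRb-Gal4 fusion; activity is relative to DMSO.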

The target of assay [10] is human Thyroid Receptor alpha (THRa1), THRA (gene 7067) (UniProt P10827). The experiment in a line: ATG_THRa1_TRANS: Attagene TRANS-FACTORIAL HepG2 Assay for human Thyroid Receptor alpha (THRa1) (AID 2283014; active means hit-call score of the fitted dose curve at least 0.9, where 1 is the maximum). The method in brief:
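HepG2 cells transiently transfected with chimeric NR-Gal4 and GAL4-UAS reporter units, dosed 24 h. Reporter mRNA quantified by RT-PCR, fluorescent labeling, HpaI digestion and capillary electrophoresis; gain-of-signal fit versus DMSO.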

Read-out in assay [11]: E-selectin (Homo sapiens) (UniProt P16581)
The assay can be described thus: BSK_3C_Eselectin: BioMAP Diversity Plus: 3C Assay for Eselectin Biomarker Activity (AID 2283015).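 On outcome: cell surface E-selectin protein quantified by ELISA 24 h after dosing.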 Particulars: primary human endothelial cells (HUVEC); actives raise or lower the signal. The method in brief:
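Primary human umbilical vein endothelial cells (3C system), read 24 h after compound addition; E-selectin measured by ELISA. Bidirectional curve fitting against DMSO baseline; cytotoxicity by parallel SRB total-protein staining.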

Read-out in assay [12]: Interleukin-1 alpha (IL1a), IL1A (gene 3552)
The experiment in a line: BSK_BE3C_IL1a: BioMAP Diversity Plus: BE3C Assay for Interleukin-1 alpha (IL1a) Biomarker Activity (AID 2283016). Particulars: primary human bronchial epithelial cells; actives raise or lower the signal. The method in brief: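 IL-1a measured by ELISA after 24 h treatment of human primary bronchial epithelial cells, with gain or loss of signal fitted versus DMSO. Parallel cultures stained with SRB gauge overt cytotoxicity.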

Read-out in assay [13]: Monocyte Chemoattractant Protein-1 (MCP1), CCL2 (gene 6347)
The assay can be described thus: BSK_3C_MCP1: BioMAP Diversity Plus: 3C Assay for Monocyte Chemoattractant Protein-1 (MCP1) Biomarker Activity (AID 2283017). Particulars: primary human endothelial cells (HUVEC); actives raise or lower the signal. In short, it runs like this:
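Human umbilical vein endothelial cells (3C system) exposed to chemicals for 24 h; MCP-1 quantified by ELISA against the DMSO baseline with bidirectional fitting, and parallel SRB staining used to assess cytotoxicity.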

Read-out in assay [14]: Monocyte Chemoattractant Protein-1 (MCP1), CCL2 (gene 6347)
The experiment in a line: BSK_4H_MCP1: BioMAP Diversity Plus: 4H Assay for Monocyte Chemoattractant Protein-1 (MCP1) Biomarker Activity (AID 2283018). Particulars: primary human endothelial cells (HUVEC); actives raise or lower the signal. In short, it runs like this: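 ELISA of MCP-1 (CCL2) 24 h after chemical dosing of HUVEC in the BioMAP 4H system. Gain or loss versus DMSO fitted; parallel SRB staining (560 nm) tracked overt cytotoxicity.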

Read-out in assay [15]: Human Leukocyte Antigen - DR isotype (HLADR), HLA-DRA (gene 3122)
The assay can be described thus: BSK_3C_HLADR: BioMAP Diversity Plus: 3C Assay for Human Leukocyte Antigen - DR isotype (HLADR) Biomarker Activity (AID 2283019).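 On outcome: ELISA of cell-surface HLA-DR on HUVEC 24 h after dosing.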 Particulars: primary human endothelial cells (HUVEC); actives raise or lower the signal. The method in brief:
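HUVEC monoculture, HLA-DR measured by ELISA 24 h after chemical dosing. Fitted bidirectionally against DMSO baseline; parallel SRB staining assessed cytotoxicity, with 3C proliferation read by SRB at 48 h.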

Read-out in assay [16]: Interleukin-8 (IL8), CXCL8 (gene 3576)
The experiment in a line: BSK_3C_IL8: BioMAP Diversity Plus: 3C Assay for Interleukin-8 (IL8) Biomarker Activity (AID 2283020). Particulars: primary human endothelial cells (HUVEC); actives raise or lower the signal. The method in brief: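 IL-8 was measured by ELISA in HUVEC cultures 24 h after chemical dosing, with gain or loss of signal fitted relative to DMSO. Parallel SRB total-protein staining tracked overt cytotoxicity.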

Read-out in assay [17]: Monokine induced gamma interferon (MIG), CXCL9 (gene 4283)
The assay can be described thus: BSK_3C_MIG: BioMAP Diversity Plus: 3C Assay for Monokine induced gamma interferon (MIG) Biomarker Activity (AID 2283021).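 On AC50: MIG protein level measured by immunoassay in the treated endothelial cultures.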 Particulars: primary human endothelial cells (HUVEC); actives raise or lower the signal. In short, it runs like this: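 ELISA measurement of MIG in human umbilical vein endothelial cells 24 h after treatment. Cytotoxicity tracked by SRB staining in parallel cultures; gain or loss of signal fitted relative to DMSO.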

For assay [18], the target named is human RAR-related Orphan Receptor beta (RORb), RORB (gene 6096) (UniProt Q92753). The assay can be described thus: ATG_RORb_TRANS: Attagene TRANS-FACTORIAL HepG2 Assay for human RAR-related Orphan Receptor beta (RORb) (AID 2283010; active means hit-call score of the fitted dose curve at least 0.9, where 1 is the maximum). In short, it runs like this: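 Read-out is reporter mRNA induction, quantified by RT-PCR with fluorescent capillary electrophoresis, 24 h post-dose in transiently transfected HepG2 expressing exogenous NR-Gal4 chimera. Activity fitted upward versus DMSO.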
Sequence of human RAR-related Orphan Receptor beta (RORb), RORB (gene 6096) (Q92753 whole entry, looked up, the tested form may be a part): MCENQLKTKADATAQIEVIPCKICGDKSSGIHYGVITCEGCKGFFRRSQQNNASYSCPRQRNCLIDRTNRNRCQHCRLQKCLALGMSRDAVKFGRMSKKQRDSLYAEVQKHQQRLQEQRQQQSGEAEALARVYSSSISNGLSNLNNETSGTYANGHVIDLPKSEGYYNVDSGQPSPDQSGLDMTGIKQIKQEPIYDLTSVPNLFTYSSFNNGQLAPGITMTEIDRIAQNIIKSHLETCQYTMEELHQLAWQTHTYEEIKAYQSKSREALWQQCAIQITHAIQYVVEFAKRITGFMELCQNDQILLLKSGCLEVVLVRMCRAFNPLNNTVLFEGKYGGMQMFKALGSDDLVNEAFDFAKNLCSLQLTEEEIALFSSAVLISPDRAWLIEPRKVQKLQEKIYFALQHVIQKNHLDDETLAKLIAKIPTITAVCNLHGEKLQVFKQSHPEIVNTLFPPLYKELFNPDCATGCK

Assay [19] addresses Retinoic acid receptor alpha (Homo sapiens) (UniProt P10276). The assay can be described thus: ATG_RARa_TRANS: Attagene TRANS-FACTORIAL HepG2 Assay for human Retinoic Acid Receptor alpha (RARa) (AID 2283005; active means hit-call score of the fitted dose curve at least 0.9, where 1 is the maximum). In short, it runs like this:
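HepG2 cells transiently transfected with multiple reporter units expressing chimeric RARα-GAL4 fusion, with GAL4-UAS-driven reporters. After 24 h compound exposure, reporter mRNA induction quantified by RT-PCR and capillary electrophoresis with fluorescent labeling; gain-of-signal fitted relative to DMSO control.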

Assay [20] addresses human RAR-related Orphan Receptor gamma (RORg), RORC (gene 6097) (UniProt P51449). The experiment in a line: ATG_RORg_TRANS: Attagene TRANS-FACTORIAL HepG2 Assay for human RAR-related Orphan Receptor gamma (RORg) (AID 2283011; active means hit-call score of the fitted dose curve at least 0.9, where 1 is the maximum). In short, it runs like this:
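HepG2 cells transiently transfected with GAL4-UAS reporter units and chimeric RORg-Gal4 construct; after 24 h chemical exposure, reporter mRNA measured by RT-PCR with fluorescent capillary electrophoresis, gain of signal fitted against DMSO.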

Sequence of E-selectin (Homo sapiens) (P16581 whole entry, looked up): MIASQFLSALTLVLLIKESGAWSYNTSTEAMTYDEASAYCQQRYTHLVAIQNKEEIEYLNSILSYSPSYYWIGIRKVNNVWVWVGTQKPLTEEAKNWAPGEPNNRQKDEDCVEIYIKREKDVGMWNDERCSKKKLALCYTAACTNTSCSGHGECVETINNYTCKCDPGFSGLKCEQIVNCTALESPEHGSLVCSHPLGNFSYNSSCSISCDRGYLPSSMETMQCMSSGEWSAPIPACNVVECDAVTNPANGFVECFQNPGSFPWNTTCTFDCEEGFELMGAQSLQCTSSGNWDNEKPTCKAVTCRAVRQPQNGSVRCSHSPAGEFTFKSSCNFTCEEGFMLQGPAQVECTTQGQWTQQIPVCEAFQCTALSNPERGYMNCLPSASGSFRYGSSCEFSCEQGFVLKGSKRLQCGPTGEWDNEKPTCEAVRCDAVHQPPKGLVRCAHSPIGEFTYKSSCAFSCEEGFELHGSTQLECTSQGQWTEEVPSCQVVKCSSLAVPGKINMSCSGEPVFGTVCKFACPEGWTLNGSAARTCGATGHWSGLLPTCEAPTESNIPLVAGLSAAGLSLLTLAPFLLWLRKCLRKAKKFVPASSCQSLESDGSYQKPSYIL
Sequence of human Peroxisome Proliferator-activated Receptor alpha (PPARa), PPARA (gene 5465) (Q07869 whole entry, looked up): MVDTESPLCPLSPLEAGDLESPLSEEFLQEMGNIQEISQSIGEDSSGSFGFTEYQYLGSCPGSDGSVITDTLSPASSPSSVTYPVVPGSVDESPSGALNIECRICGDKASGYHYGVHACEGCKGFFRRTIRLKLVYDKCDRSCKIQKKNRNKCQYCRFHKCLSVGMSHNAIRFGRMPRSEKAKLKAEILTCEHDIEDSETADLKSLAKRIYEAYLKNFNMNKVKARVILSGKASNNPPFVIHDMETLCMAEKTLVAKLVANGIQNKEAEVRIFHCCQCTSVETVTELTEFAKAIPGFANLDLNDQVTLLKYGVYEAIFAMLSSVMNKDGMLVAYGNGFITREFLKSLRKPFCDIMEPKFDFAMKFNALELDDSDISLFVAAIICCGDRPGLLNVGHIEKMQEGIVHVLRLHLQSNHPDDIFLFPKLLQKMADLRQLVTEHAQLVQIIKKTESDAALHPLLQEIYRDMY
Sequence of human Retinoid X Receptor beta (RXRb), RXRB (gene 6257) (P28702 whole entry, looked up, the tested form may be a part): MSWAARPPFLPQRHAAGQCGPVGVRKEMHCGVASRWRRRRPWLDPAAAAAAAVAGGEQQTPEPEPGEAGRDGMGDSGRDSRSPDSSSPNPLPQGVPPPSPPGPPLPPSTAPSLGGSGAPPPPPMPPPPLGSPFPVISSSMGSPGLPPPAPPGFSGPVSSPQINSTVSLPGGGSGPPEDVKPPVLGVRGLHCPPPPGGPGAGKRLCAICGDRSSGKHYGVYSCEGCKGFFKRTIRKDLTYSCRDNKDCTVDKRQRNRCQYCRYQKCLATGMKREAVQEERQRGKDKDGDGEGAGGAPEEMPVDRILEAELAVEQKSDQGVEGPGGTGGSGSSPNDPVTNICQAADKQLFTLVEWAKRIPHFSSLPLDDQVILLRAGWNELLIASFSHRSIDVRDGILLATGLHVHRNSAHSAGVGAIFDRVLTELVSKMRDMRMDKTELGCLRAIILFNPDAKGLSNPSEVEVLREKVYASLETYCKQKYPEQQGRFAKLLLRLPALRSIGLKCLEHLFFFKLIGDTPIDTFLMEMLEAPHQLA
Sequence of Nuclear receptor subfamily 1 group I member 2 (Homo sapiens) (O75469 whole entry, looked up, the tested form may be a part): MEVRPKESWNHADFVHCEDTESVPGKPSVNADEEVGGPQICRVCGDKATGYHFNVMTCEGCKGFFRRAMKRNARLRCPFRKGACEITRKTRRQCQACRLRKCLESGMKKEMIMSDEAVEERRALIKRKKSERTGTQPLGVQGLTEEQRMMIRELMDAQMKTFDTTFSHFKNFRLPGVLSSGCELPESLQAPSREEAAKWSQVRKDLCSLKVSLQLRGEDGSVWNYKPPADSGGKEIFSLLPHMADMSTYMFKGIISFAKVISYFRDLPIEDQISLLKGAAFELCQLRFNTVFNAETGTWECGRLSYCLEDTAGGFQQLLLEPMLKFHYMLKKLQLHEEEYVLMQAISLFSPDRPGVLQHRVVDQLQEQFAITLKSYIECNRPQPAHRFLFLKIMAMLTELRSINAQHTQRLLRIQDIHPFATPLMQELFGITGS
Sequence of human RAR-related Orphan Receptor gamma (RORg), RORC (gene 6097) (P51449 whole entry, looked up, the tested form may be a part): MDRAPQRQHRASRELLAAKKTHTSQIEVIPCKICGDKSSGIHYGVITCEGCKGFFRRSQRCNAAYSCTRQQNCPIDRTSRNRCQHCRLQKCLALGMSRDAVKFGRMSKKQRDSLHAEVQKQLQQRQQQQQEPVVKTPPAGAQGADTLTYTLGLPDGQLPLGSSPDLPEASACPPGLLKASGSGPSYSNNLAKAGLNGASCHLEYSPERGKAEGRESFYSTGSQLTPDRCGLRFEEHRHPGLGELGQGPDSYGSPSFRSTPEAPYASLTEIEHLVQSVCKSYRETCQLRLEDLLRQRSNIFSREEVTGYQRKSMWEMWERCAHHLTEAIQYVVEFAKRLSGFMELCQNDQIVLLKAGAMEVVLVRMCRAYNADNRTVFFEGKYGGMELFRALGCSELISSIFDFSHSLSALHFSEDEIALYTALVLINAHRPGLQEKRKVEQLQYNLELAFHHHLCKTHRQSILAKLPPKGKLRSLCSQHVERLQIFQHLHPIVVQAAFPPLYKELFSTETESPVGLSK
Sequence of human Peroxisome Proliferator-activated Receptor delta (PPARd), PPARD (gene 5467) (Q03181 whole entry, looked up, the tested form may be a part): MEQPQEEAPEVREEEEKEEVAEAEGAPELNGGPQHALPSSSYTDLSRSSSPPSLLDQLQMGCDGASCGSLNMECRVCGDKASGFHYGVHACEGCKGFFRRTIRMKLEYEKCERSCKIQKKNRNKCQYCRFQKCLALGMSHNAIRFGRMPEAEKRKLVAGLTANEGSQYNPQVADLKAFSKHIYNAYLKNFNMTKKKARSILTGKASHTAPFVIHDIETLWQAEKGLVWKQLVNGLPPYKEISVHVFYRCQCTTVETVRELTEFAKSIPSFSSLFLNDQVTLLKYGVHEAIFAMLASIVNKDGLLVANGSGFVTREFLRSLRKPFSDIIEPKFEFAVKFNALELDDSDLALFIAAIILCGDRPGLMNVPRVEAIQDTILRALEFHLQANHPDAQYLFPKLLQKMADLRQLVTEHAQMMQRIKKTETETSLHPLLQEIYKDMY
Sequence of human Thyroid Receptor alpha (THRa1), THRA (gene 7067) (P10827 whole entry, looked up, the tested form may be a part): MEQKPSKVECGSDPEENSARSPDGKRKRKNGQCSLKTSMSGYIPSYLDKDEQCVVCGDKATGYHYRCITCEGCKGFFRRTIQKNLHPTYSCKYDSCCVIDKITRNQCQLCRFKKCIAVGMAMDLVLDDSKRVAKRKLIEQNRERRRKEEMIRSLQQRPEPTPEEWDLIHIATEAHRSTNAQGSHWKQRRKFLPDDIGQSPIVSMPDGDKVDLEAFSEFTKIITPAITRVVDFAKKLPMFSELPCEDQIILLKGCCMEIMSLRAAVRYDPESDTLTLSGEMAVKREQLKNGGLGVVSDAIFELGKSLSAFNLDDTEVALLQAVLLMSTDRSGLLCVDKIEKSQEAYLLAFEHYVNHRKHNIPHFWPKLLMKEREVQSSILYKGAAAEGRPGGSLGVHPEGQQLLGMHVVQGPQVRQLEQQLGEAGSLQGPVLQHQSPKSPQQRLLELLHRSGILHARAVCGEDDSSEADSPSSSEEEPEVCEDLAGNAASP
Sequence of Retinoic acid receptor alpha (Homo sapiens) (P10276 whole entry, looked up, the tested form may be a part): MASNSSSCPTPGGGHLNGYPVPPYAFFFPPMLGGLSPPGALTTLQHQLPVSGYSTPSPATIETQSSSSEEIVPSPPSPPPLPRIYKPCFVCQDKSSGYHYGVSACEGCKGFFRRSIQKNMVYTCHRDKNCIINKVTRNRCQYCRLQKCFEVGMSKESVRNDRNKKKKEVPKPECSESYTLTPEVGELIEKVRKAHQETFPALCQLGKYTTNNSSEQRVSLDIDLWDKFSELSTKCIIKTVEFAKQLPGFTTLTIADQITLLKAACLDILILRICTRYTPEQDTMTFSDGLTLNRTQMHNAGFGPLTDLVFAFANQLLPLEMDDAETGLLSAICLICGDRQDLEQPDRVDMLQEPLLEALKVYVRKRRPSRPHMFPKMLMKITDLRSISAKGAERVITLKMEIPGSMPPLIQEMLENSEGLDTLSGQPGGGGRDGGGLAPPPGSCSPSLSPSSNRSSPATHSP

With `O=C(Nc1ccc(Cl)cc1)Nc1ccc(Cl)c(Cl)c1`, the compound was classed as inactive in assay [1], in assay [2], in [3], in [4], in assay [6] and in assay [7]. The result in assay [8], in [9], in assay [10], in assay [11], in [12] and in [17] was inactive. Besides, the AC50 (usually the midpoint of the concentration-response curve, whichever way the signal moves) in [5] is 2.04 µM (active); in assay [13], 3.28 µM (active); in [14], 4.31 µM (active); in [15], 1.68 µM (active); in assay [16] it was 1.87 µM (active).
Turning to `CCCCCCCCCC(=O)O`, the AC50 in assay [1] was 29.1 µM (active); in assay [6], 29.2 µM (active) and 12.3 µM (active); in assay [9], 30.2 µM (active) and 68.3 µM (active). Moreover, the result in assay [3], in assay [5], in [7], in assay [18], in [11] and in assay [12] was inactive. Further, the outcome in [13], in assay [14], in assay [15], in assay [16] and in assay [17] was inactive.
As for `O=C(O)c1ccccc1C(=O)OCc1ccccc1`, the compound was called inactive in assay [1], in [3], in assay [19], in [5], in [6] and in [7]. For the same compound, the compound was called inactive in assay [20], in assay [11], in assay [12], in [13], in assay [14] and in assay [15]. Further, the outcome in assay [16] and in assay [17] was inactive.
With `O=c1[nH]sc2ccccc12`, the compound was classed as inactive in assay [1], in [2], in assay [6], in assay [18], in assay [20] and in [9]. Besides, in assay [10], the outcome was inactive. Besides, the AC50 is 18.2 µM (active) in [3]; 1.55 µM (active) in assay [5]; 13.5 µM (active) in [11]; 27.7 µM (active) in [12]; 11.7 µM (active) in assay [13]; 11.6 µM (active) in assay [14]. Besides, the figures for the AC50 in assay [15], in assay [16] and in assay [17] were 5.39 µM (active), 14.4 µM (active) and 28.9 µM (active), respectively.
